Shown are actives, neighbours in structure and some others; about 2.1% of the full set was active somewhere.
YB-1 expression = YB-1 expression inhibition; delta delta Cp (YB-1 minus CDIP) (no concentration beside the values); 30,000 compounds, 0.37% hits; U2OS, qRT-PCR YB-1 vs CDIP delta delta Cp, 16 h; hits give high values; zero = DMSO, each unit about twofold; AID 434959;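 active means delta delta Cp rounded down to an integer at or above 3, about 3 SD of DMSO wells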;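 further: higher means less YB-1 transcript or more CDIP transcript relative to DMSO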
ROS inducer = inducers of reactive oxygen species in cancer cells. U2OS ROS induction, H2DCF-DA fluorescence. ROS induction (% of piperlongumine), % at 10 µM. 46,000 compounds, 2% hits. AID 624156; in the data active means ROS induction above about 79%, passing the limit was not always enough; inconclusive means no clear call, values can overlap the other calls
Numbers stand for hits.

Cc1ccc(C2=NN(C(=O)c3ccc(Br)o3)C(c3ccc(C)cc3)C2)cc1 (stereo unspecified) was read as ROS inducer inactive.
For C[C@@H]1CCCCO[C@@H](CN(C)S(=O)(=O)c2ccc(F)cc2)[C@@H](C)CN([C@H](C)CO)C(=O)c2cc(NC(=O)Nc3ccc(F)cc3)ccc2O1 the results were YB-1 expression inactive and ROS inducer inactive.
`COc1cc(O)cc2c1C(=O)OC(C)C2` (stereo unspecified) gave YB-1 expression inactive and ROS inducer inactive.
CCOC(=O)N1CCC(NC(=O)c2c(C)nn(-c3ccccc3)c2-n2cccc2)CC1 was read as ROS inducer inactive.
Screening CCc1ccc(Sc2cc(C(=O)NCC3CCCO3)c3ccccc3n2)cc1 (stereo unspecified) returned ROS inducer inactive.
COC(=O)COc1cccc(NC(=O)c2ccc(-c3ccccc3)cc2)c1 was read as ROS inducer 84.
For C[C@@H]1CN([C@H](C)CO)C(=O)CCCn2cc(nn2)CO[C@@H]1CN(C)S(=O)(=O)c1ccccc1 the results were YB-1 expression inactive and ROS inducer 104.
C[C@@H]1CN([C@H](C)CO)C(=O)c2cccc(NC(=O)CCCCCC(=O)Nc3ccccc3N)c2O[C@@H]1CN(C)CC1CC1 was read as YB-1 expression inactive and ROS inducer inactive.
`O=C(CSc1ncnc2c1nnn2Cc1ccc(F)cc1)OCc1ccccc1` gave ROS inducer inactive.
For C=C[C@]1(C)C[C@H](O)[C@H]2C(=C)C(=O)O[C@@H]2[C@H]1C(=C)CO the results were YB-1 expression inactive and ROS inducer inactive.
Screening Cc1ccc(S(=O)(=O)N(C)C[C@@H]2Oc3ccc(NS(=O)(=O)c4cccs4)cc3CC(=O)N([C@H](C)CO)C[C@H]2C)cc1 returned YB-1 expression inactive and ROS inducer 95.
`COCCOC(=O)N1C(=O)[C@@]2(c3ccccc31)[C@H](C(=O)N1CCN(c3ncccn3)CC1)[C@H]1C(=O)O[C@H](c3ccccc3)[C@H](c3ccccc3)N1[C@@H]2c1ccccc1OCCO` gave YB-1 expression inactive and ROS inducer 122.
C[C@@H]1CN([C@@H](C)CO)C(=O)Cc2cc(NS(=O)(=O)c3cccs3)ccc2O[C@@H]1CN(C)C was read as YB-1 expression inactive and ROS inducer 128.
`CN(C)CCN(C(=O)CN1C(=O)c2ccccc2C1=O)c1nc2c(F)cc(F)cc2s1` gave ROS inducer inactive.
For COCCOC(=O)N1C(=O)[C@@]2(c3cc(C#Cc4ccc(OC)cc4)ccc31)[C@H](C(N)=O)[C@H]1C(=O)O[C@H](c3ccccc3)[C@H](c3ccccc3)N1[C@@H]2c1ccc(OCCO)cc1 the results were YB-1 expression inactive and ROS inducer inactive.
`CS(=O)(=O)/C(C#N)=C/Nc1cnccn1` gave YB-1 expression inactive and ROS inducer inactive.
Screening C=CC1(C)C[C@H](OC(=O)C(C)CO)[C@H]2C(=C)C(=O)O[C@@H]2C1C(=C)CO (stereo partly specified) returned YB-1 expression inactive and ROS inducer 134.
Cc1ccc(S(=O)(=O)Nc2cccc3c2O[C@H](CN(C)Cc2ccc(Oc4ccccc4)cc2)[C@@H](C)CN([C@H](C)CO)C3=O)cc1 was read as YB-1 expression 19 and ROS inducer inactive.
C[C@H]1CN([C@@H](C)CO)C(=O)c2cc(NC(=O)Cc3cn(C)c4ccccc34)ccc2O[C@H]1CN(C)Cc1ccc(-c2ccccc2)cc1 was read as YB-1 expression inactive and ROS inducer inactive.
Screening COc1ccc(C#Cc2ccc3c(c2)[C@]2(C(=O)N3)[C@H](C(=O)N3CCc4cc(OC)c(OC)cc4C3)[C@H]3C(=O)O[C@H](c4ccccc4)[C@H](c4ccccc4)N3[C@@H]2c2ccccc2OCCO)cc1 returned YB-1 expression inactive and ROS inducer inactive.
For C[C@@H]1CN([C@@H](C)CO)C(=O)Cc2cc(NC(=O)Nc3ccccc3)ccc2O[C@@H]1CN(C)CC1CCCCC1 the results were YB-1 expression inactive and ROS inducer 95.
For O=C(COc1ccccc1)NCc1nc2ccccc2n1Cc1ccc(Cl)cc1 the results were ROS inducer inactive.
`O=C(Cn1ncc2ccccc21)NC1CCCc2ccccc21` (stereo unspecified) gave ROS inducer inactive.
O=C(O)c1ccc(CNC(=O)c2ccc(NC(=O)c3ccco3)cc2)cc1 was read as ROS inducer 99.
Cc1ccc(S(=O)(=O)N2CC=C(C(=O)NCc3cccs3)CC2)cc1 was read as ROS inducer inactive.
`C[C@@H]1CN([C@H](C)CO)C(=O)Cc2cc(NC(=O)C3CCCCC3)ccc2O[C@H]1CN(C)CC1CC1` gave YB-1 expression inactive and ROS inducer 95.
CC1CCN(Cc2ccc(NC(=O)Nc3cccs3)cc2)CC1 was read as ROS inducer inactive.
Screening C[C@H](CO)N1C[C@H](C)[C@@H](CN(C)Cc2ccc(Cl)c(Cl)c2)Oc2ccc(NC(=O)Cc3cn(C)c4ccccc34)cc2C1=O returned YB-1 expression inactive and ROS inducer 152.
For Cc1nc2c(C(=O)NCc3ccc4c(c3)OCO4)cnn2c(C)c1Cc1c(F)cccc1Cl the results were ROS inducer inactive.
`COCCOC(=O)N1C(=O)[C@@]2(c3cc(C#Cc4ccc(OC)cc4)ccc31)[C@H](C(N)=O)[C@H]1C(=O)O[C@H](c3ccccc3)[C@H](c3ccccc3)N1[C@@H]2c1ccccc1OCCO` gave YB-1 expression 9.5 and ROS inducer inactive.
For CCOc1ccc(C2=NCCNC3=C2C(c2ccccc2)N(c2ccccc2)C3=O)cc1 (stereo unspecified) the results were ROS inducer inactive.
Screening CCOc1ccc(CCNC(=O)Cn2ncn3nc(-c4cccs4)cc3c2=O)cc1OCC returned ROS inducer inactive.
Screening [N-]=[N+]=NCc1ccccc1C[C@@]1(C(=O)NCC(O)CO)N=C(c2ccc(OCCCO)cc2)O[C@@H]1c1ccccc1 (stereo partly specified) returned YB-1 expression 9.1 and ROS inducer inactive.
`CCN(CC)S(=O)(=O)c1ccc(NC(=O)COc2ccc(Cl)cc2Cl)cc1` gave ROS inducer inactive.
For COC(=O)c1ccc(NC(=O)COc2ccc3ccccc3c2Br)cc1 the results were ROS inducer inactive.
`CC(=O)N1CCN(C2c3cccc4cccc(c34)C2NS(=O)(=O)c2ccc(Cl)cc2)CC1` (stereo unspecified) gave ROS inducer inactive.
O=C(CCNS(=O)(=O)c1ccc(Br)cc1)NC1CCCC1 was read as ROS inducer inactive.
For O=C(O)c1ccccc1C(=O)NCC1CCCO1 (stereo unspecified) the results were ROS inducer inactive.
`Cc1ccc2nc3c(cc(C(N)=O)c(=N)n3Cc3cccnc3)c(=O)n2c1` gave ROS inducer inactive.
`COCCOC(=O)N1C(=O)[C@@]2(c3cc(C#CCNC(N)=O)ccc31)[C@H](C(=O)N1CCc3cc(OC)c(OC)cc3C1)[C@H]1C(=O)O[C@H](c3ccccc3)[C@H](c3ccccc3)N1[C@@H]2c1ccccc1OCCO` gave YB-1 expression inactive and ROS inducer inactive.
Screening COc1ccc(S(=O)(=O)Nc2cccc3c2O[C@H](CN(C)Cc2ccc(Oc4ccccc4)cc2)[C@H](C)CN([C@@H](C)CO)C3=O)cc1 returned YB-1 expression inactive and ROS inducer 110.
Screening CCOC(=O)c1cnc2c(ccc3ccccc32)c1NCC(C)C returned ROS inducer inactive.
For N#CC1=NN(c2ccccc2)C(c2ccccc2)CC1=O (stereo unspecified) the results were ROS inducer inactive.
`COc1cc2c(cc1OC)CN(C(=O)[C@@H]1[C@H]3C(=O)O[C@H](c4ccccc4)[C@H](c4ccccc4)N3[C@H](c3ccccc3OCCO)[C@@]13C(=O)Nc1ccc(C#CC4(O)CCCCCC4)cc13)CC2` gave YB-1 expression inactive and ROS inducer 88.
`COc1cc(C(=O)OC[C@@]2(O)CO[C@H](OC3C(CO)OC(Oc4cc(OC)c(OC)c(OC)c4)C(O)C3O)[C@@H]2O)cc(OC)c1O` (stereo partly specified) gave YB-1 expression inactive and ROS inducer inactive.
